Assay outcomes: PubChem BioAssay, National Center for Advancing Translational Sciences (NCATS)
Nrf2 inh: inhibitors of Nrf2 signaling | A549 ARE-Fluc reporter, luciferase luminescence, 18-24 h | Potency, µM (titrated, usually from 46 µM), without a hit: at the top dose activity change, negative = inhibition, actives largely listed as inhibitors | hit rate 2.1% among 360,000 | AID 504444; further: potency means the concentration at half of the fitted maximal effect; nearly all actives have a fitted effect of over 60% in size
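Cells were seeded and rested 2 h, then exposed to compounds for 18-24 h. CellTiter-Fluor was read first as a viability measure. BugLite was added 15 min before the final luminescent read of ARE-luciferase activity in A549 cells.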
KB-3-1 tox: kills parental KB-3-1 adenocarcinoma cells | KB-3-1 viability, CellTiter-Glo ATP luminescence, 72 h | Potency, µM (top dose mostly 46.1 µM), hits mostly cytotoxic | hit rate 1.4% among 400,000; further: potency means the concentration at half of the fitted maximal effect; nearly all actives have a fitted effect of over 60% in size
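Viability of parental KB-3-1 cells, measured by CellTiter-Glo luminescence, followed a 72 h incubation at 37 °C with pinned compounds in phenol-red-free DMEM containing 10% FBS.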
A549 tox: kills or reduces viability of A549 cells in Nrf2 counter-screen. A549 ARE-Fluc cells, CellTiter-Fluor viability, 18-24 h. Potency, µM (highest dose often 46 µM), for inactives: at the highest dose activity change, negative = cytotoxicity, actives largely listed as inhibitors. hit rate 0.16% among 390,000; further: potency means the concentration at half of the fitted maximal effect
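A549 ARE-Fluc cells in 5% FBS OPTI-MEM, 5000 cells/well, rested 2 h then exposed to compounds in concentration-response for 18-24 h at 37 °C. Viability by CellTiter-Fluor fluorescence (Ex 405/Em 525) after 30 min; luciferase luminescence (BugLite, 15 min, RT) read afterwards.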
PI4K2A block: PI4K2A (human) kinase inhibition. hit rate 0.13% among 420,000. purified PI4K2A, ADP-Glo luminescence, 1 h; stronger effect = lower value. Q9BTU6. activity change, negative = inhibition, % at 76.9 µM; in the data active means activity change below about -50%; inconclusive means mostly about -30% to -49%;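 further: -100% = wells without enzyme as full effect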
Target sequence (Q9BTU6 whole entry, looked up): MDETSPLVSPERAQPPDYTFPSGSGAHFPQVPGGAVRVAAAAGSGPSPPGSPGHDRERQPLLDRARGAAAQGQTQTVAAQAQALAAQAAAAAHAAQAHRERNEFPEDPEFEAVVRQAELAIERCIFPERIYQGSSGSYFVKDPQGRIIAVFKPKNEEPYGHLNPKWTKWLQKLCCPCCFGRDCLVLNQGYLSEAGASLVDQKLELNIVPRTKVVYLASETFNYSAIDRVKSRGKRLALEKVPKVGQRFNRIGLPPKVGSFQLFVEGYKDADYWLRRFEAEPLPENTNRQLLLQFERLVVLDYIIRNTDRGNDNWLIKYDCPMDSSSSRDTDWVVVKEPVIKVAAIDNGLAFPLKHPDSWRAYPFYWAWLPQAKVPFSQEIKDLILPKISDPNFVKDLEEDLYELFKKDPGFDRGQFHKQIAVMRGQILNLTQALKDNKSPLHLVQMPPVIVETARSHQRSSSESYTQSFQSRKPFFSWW
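Compounds are screened against recombinant PI4K2A using PI as substrate and ATP, the latter dispensed at 300 microM. Reactions run one hour at ambient temperature before ADP-Glo detection; full inhibition defined by wells lacking enzyme.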
Giardia kill: Giardia lamblia killing | Giardia lamblia trophozoite viability | activity change, % at 7.66 µM, hits read low | hit rate 0.15% among 340,000; in the data active means activity change below about -80%; inconclusive means between about -30% and that limit;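 further: parasites exposed to compound for two days anaerobically before the ATP read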
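Killing of trophozoites was scored by loss of ATP luminescence after a 48 hrs anaerobic exposure to compounds at 37 deg C, using 100 cells per well.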
KB-V1 MDR tox: KB-V1 MDR subline cytotoxicity. KB-V1 MDR cells viability, CellTiter-Glo, 72 h. Potency, µM (highest dose often 46.1 µM), hits mostly cytotoxic. hit rate 3.4% among 400,000; further: potency means the concentration at half of the fitted maximal effect; nearly all actives have a fitted effect of over 60% in size
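Cells of the MDR subline KB-V1 are plated, dosed with compound at multiple concentrations, and incubated 72 h at 37 degrees C; CellTiter-Glo is then added and luminescence read after 10 min.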
* marks the source's active call; other numbers are inactive results; i = inactive; ? = inconclusive; · = no result shown. Hits are enriched below; roughly 5.7% of the tested compounds scored in any of these assays. Unless noted, the call rests on the fitted dose curve; in most records, active means well fitted curve in the direction sought with a large enough effect; inconclusive means small, poorly fitted or top-dose-only effect, or another doubt; inactive means no such curve, though single readings can be large; an effect the other way counts as inactive or inconclusive. Unless noted, on the % scale 0 is the no-effect control and ±100 the full control effect.

SMILES | Nrf2 inh | KB-3-1 tox | A549 tox | PI4K2A block | Giardia kill | KB-V1 MDR tox
c1ccc(CN2CCN(c3nc(-c4ccccc4)nc(-n4ccnc4)n3)CC2)cc1 | 15µM* | ? | -30% | -6 | -1 | ?
COc1ccc(NC(=O)C[C@H]2C(=O)N(c3ccc(Br)cc3)C[C@@H]2CSC)cc1 | · | i | · | -2 | · | i
O=C(/C(=C(\[O-])c1ccccc1)[n+]1ccc2ccccc2c1)c1ccc([N+](=O)[O-])cc1 | 3% | i | -9% | 1 | 3 | i
CC1CC=CC2C1C(=O)N(Cc1ccccc1)C2c1ccc(C(F)(F)F)cc1 (centres undefined) | 8% | · | 7% | · | -7 | ·
COc1cccc(N2CCN(c3ncccn3)CC2)c1 | ? | i | -5% | 2 | -1 | ?
CC(C)(C)C(=O)Nc1ccc(NC(=O)c2ccco2)nc1 | 2.1µM* | i | -2% | -5 | -94* | i
COc1ccc(NC(=O)CC2C(=O)N(C)C(=S)N2Cc2ccc3c(c2)OCO3)cc1 (centres undefined) | -21% | i | 3% | -1 | 0 | 15µM*
CCOC(=O)C(NC(=O)c1ccccc1)(OCC1(CC)COC1)C(F)(F)F (centres undefined) | 3% | i | -8% | 3 | -15 | 18µM*
CCCC1=Nc2cc(C(=O)NC3CCCCC3)ccc2Sc2ccc(C)cc21 | · | 0.52µM* | ? | 2 | · | 0.82µM*
CCCn1c(CN2CCN(C(=O)OCC)CC2)nc2cc(NC(=O)CC)ccc21 | -8% | 9.2µM* | ? | -18 | -18 | ?
O=C(O)/C=C/c1ccc([N+](=O)[O-])o1 | ? | i | -3% | 0 | -4 | i
CCc1nc2ccc(C(=O)NCc3ccc4c(c3)OCO4)cn2c1N(CC)Cc1cccc(Br)c1 | · | ? | · | -2 | · | ?
COC(=O)[C@@]1(Cc2ccc(F)cc2)[C@H]2c3cc(C(=O)N4CCCC4)n(CCO)c3C[C@H]2CN1C(=O)c1ccccc1 | -14% | i | -5% | -3 | -9 | i
Cc1cc(C)c(NC(=O)CSCc2c(C)noc2C)c(C)c1 | 9% | i | -13% | -3 | -8 | 23µM*
S=C(NC1CCCCC1)N1CCc2ccccc2C1 | ? | ? | -1% | -3 | -2 | 15µM*
O=C(CN1CCOCC1)NN=Cc1ccc([N+](=O)[O-])o1 | · | i | · | · | · | ?
O=[N+]([O-])c1ccc(/C=N\O)o1 | · | · | · | -2 | · | ·
CC(C)Cn1c2c(c(O)c(C(=O)Nc3nccs3)c1=O)CCCC2 | 21µM* | ? | -11% | 5 | -5 | 7.3µM*
Cc1ccc(-c2cc(C#N)c3n(c2=O)CCC3)cc1 | · | · | · | 0 | · | ·
Cc1ccc(S(=O)(=O)SC/C=C/CSS(=O)(=O)c2ccc(C)cc2)cc1 | 12µM* | i | -6% | -7 | -1 | i
COc1ccc(C(=O)CCC(=O)Nc2cccc(Cl)c2)cc1 | 11% | i | 1% | 3 | -30 | i
C=CCOc1ccc(CN(C)C(=O)CNC(=O)c2ccc(-c3ccccc3)cc2)cc1 | 16µM* | 4.6µM* | -21% | 1 | -10 | 2.3µM*
Cc1cc(C)n(-c2ccc3cccc(NS(C)(=O)=O)c3n2)n1 | 5.2µM* | ? | -10% | 8 | -11 | ?
O=C(CSc1nnc(-c2cccs2)o1)c1cccc([N+](=O)[O-])c1 | · | · | · | 6 | · | ·
Cc1ccc(N(Cc2ccc(C(=O)NCCSc3ccccn3)cc2)S(C)(=O)=O)cc1C | 2% | i | 4% | 0 | -6 | 21µM*
SMILES | Nrf2 inh | KB-3-1 tox | A549 tox | PI4K2A block | Giardia kill | KB-V1 MDR tox
Cc1cc(-c2ccc(C(C)C)c(S(=O)(=O)N3CCN(c4ccccc4)CC3)c2)on1 | -10% | 5.8µM* | -13% | 6 | -12 | 12µM*
O=C(CN1CCN(S(=O)(=O)c2ccc(F)c(Cl)c2)CC1)N1CCc2ccccc21 | -6% | ? | -3% | 1 | 2 | 3.3µM*
NC(=O)N[C@@H](CCC(=O)O)C(=O)O | · | · | · | -1 | · | ·
Cn1nnnc1Sc1ncnc2scc(-c3ccc(Cl)cc3)c12 | ? | ? | ? | 6 | 7 | ?
Cc1ccc(S(=O)(=O)c2c(N)n(Cc3ccco3)c3nc4ccccc4nc23)cc1 | 18µM* | ? | · | 5 | 6 | i
O=C1/C(=C/c2ccccc2Cl)SC(=S)N1CCCC(=O)N(CCO)c1ccccc1 | 16µM* | ? | -12% | 3 | 2 | ?
FC(F)(F)c1cnc(NNC(=S)Nc2ccc(Cl)cc2)c(Cl)c1 | 12µM* | ? | ? | 5 | -4 | i
Cc1ccc(-n2c(SCC(=O)NN=Cc3c[nH]c4ccccc34)nnc2-c2ccccc2)cc1 | · | · | · | -5 | · | ·
Cc1csc2c(N3CCN(C(=O)Nc4ccc(OC(F)(F)F)cc4)CC3)ncnc12 | 21µM* | i | -19% | 3 | 20 | i
O=[N+]([O-])c1ccc(O)c(-c2cc(C(F)(F)F)nc(-c3ccccc3)n2)c1 | ? | 1.5µM* | 8.2µM* | 3 | -21 | ?
CCCCCCn1c(N2CCN(c3ccccc3)CC2)nc2c1c(=O)n(C)c(=O)n2C | 23µM* | i | ? | -4 | 16 | ?
CCOC(=O)c1c(C)oc2ccc(N(C(=O)c3ccncc3)S(=O)(=O)c3ccc(F)cc3)cc12 | ? | i | -13% | 5 | · | ?
N=C(N)SCc1nc2ccccc2c(=O)n1-c1ccccc1Cl | ? | i | -6% | 1 | -3 | 23µM*
COc1ccc(CNC(=O)c2cc(S(=O)(=O)N3CCCCC3)ccc2N2CCOCC2)cc1OC | -4% | i | 5% | -2 | -1 | 23µM*
CC[C@H](C(=O)Nc1ccccc1N1CCCC1)c1ccccc1 | · | · | · | -2 | · | ·
Cc1ccc(NC(=O)C2CCN(S(=O)(=O)c3ccc(F)cc3)CC2)cc1 | -33% | i | -1% | -8 | 0 | i
COc1ccc(Nc2c3ccccc3nc3ccccc23)cc1 | -26% | 6.5µM* | -9% | -6 | 4 | ?
COc1cccc(C)c1NC(=O)C(OC(=O)CNC(=O)c1ccccc1)c1ccccc1 (centres undefined) | 17% | · | 0% | · | · | ·
Cn1cccc1C(=O)N1CCN(S(=O)(=O)c2ccc(Cl)s2)CC1 | · | · | · | -6 | · | ·
Cc1ccc(-c2ccc(C3C4C=CCCC4(C)C(=O)N3Cc3ccccc3)c(F)c2)cc1 (centres undefined) | -27% | · | 12% | · | -19 | ·
